{"source": "PubChem BioAssay (NCATS)", "note": "Several values for one entry are separate records, joined by “and”; a condition that tells them apart may be missing. Identical values can stand only once. Results filed as inconclusive are left out. Activity calls are given as the source filed them. The call rests on the fitted dose curve.", "data": [{"test": "qHTS Assay for Lipid Storage Modulators (AID 1519); on activity change, negative = inhibition: on the % scale 0 is the no-effect control and ±100 the full control effect", "settings": "Drosophila S3 cells, BODIPY lipid droplet/cell ratio, laser cytometry; at 57.5 µM (top of the series); cells loaded with oleic acid", "method_in_brief": "(§1)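 Cells seeded at 5,000 per well were treated with compounds over a concentration series and loaded with oleic acid (400 uM, as added). Lipid droplet fluorescence (488 nm excitation, 500-530 nm channel) was read by laser-scanning cytometry and normalized to 20 uM Triacsin C.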", "values": [{"smiles": "CC(C)NCC(O)c1ccc2ccccc2c1", "note": "(stereo not drawn)", "activity change, negative = inhibition": "9.75% (inactive)"}, {"smiles": "CCN(CC)CCNc1ccc(CO)c2sc3ccccc3c(=O)c12", "activity change, negative = inhibition": "-11.5% (inactive)"}, {"smiles": "C[N+]12CCC(CC1)C(OC(=O)C(O)(c1ccccc1)c1ccccc1)C2", "note": "(stereo not drawn)", "activity change, negative = inhibition": "1.37% (inactive)"}, {"smiles": "CCN(CC)CCOC(=O)C(Cc1cccc2ccccc12)CC1CCCO1", "note": "(stereo not drawn)", "activity change, negative = inhibition": "2.17% (inactive)"}, {"smiles": "OCCOCCN1CCN(C2=Nc3ccccc3Sc3ccccc32)CC1", "activity change, negative = inhibition": "5.93% (inactive)"}, {"smiles": "CCC(Cc1c(I)cc(I)c(N)c1I)C(=O)O", "note": "(stereo not drawn)", "activity change, negative = inhibition": "4.6% (inactive)"}, {"smiles": "Cc1ncc(CO)c(C=O)c1O", "activity change, negative = inhibition": "-6.06% (inactive)"}, {"smiles": "CCCCC(CC)CN1CN(CC(CC)CCCC)CC(C)(N)C1", "note": "(stereo not drawn)", "activity change, negative = inhibition": "3.27% (inactive)"}, {"smiles": "CN(C)CCOC(=O)C(c1ccccc1)C1(O)CCCC1", "note": "(stereo not drawn)", "activity change, negative = inhibition": "8.35% (inactive)"}, {"smiles": "CCCCCN=C(N)N/N=C/c1c[nH]c2ccc(OC)cc12", "activity change, negative = inhibition": "10.2% (inactive) and 3.1% (inactive)"}, {"smiles": "O=C(O)P(=O)(O)O", "activity change, negative = inhibition": "3.11% (inactive)"}, {"smiles": "COc1cc(N)c(Cl)cc1C(=O)NC1CCN(Cc2ccccc2)CC1", "activity change, negative = inhibition": "9.3% (inactive)"}, {"smiles": "CC(C(=O)O)c1cccc(Oc2ccccc2)c1", "note": "(stereo not drawn)", "activity change, negative = inhibition": "9.66% (inactive)"}, {"smiles": "CCN(CC)CCOc1ccc2c(c1)C(=O)c1cc(OCCN(CC)CC)ccc1-2", "activity change, negative = inhibition": "7.59% (inactive)"}, {"smiles": "CC(=O)NO", "activity change, negative = inhibition": "3.44% (inactive)"}, {"smiles": "COc1ccc(CN(CCN(C)C)c2ncccn2)cc1", "activity change, negative = inhibition": "7.7% (inactive)"}]}, {"test": "qHTS Assay for Lipid Storage Modulators (AID 1519)", "settings": "Drosophila S3 cells, BODIPY lipid droplet/cell ratio, laser cytometry; measured here: cell count channel max response; cells loaded with oleic acid", "method_in_brief": "as §1", "values": [{"smiles": "CC(C)NCC(O)c1ccc2ccccc2c1", "note": "(stereo not drawn)", "max response": "8.22%"}, {"smiles": "CCN(CC)CCNc1ccc(CO)c2sc3ccccc3c(=O)c12", "max response": "-10.2% and 2.62%"}, {"smiles": "C[N+]12CCC(CC1)C(OC(=O)C(O)(c1ccccc1)c1ccccc1)C2", "note": "(stereo not drawn)", "max response": "13%"}, {"smiles": "CCN(CC)CCOC(=O)C(Cc1cccc2ccccc12)CC1CCCO1", "note": "(stereo not drawn)", "max response": "20.1%"}, {"smiles": "C[N+]1(C)CCC(=C(c2ccccc2)c2ccccc2)CC1", "max response": "2.33%"}, {"smiles": "OCCOCCN1CCN(C2=Nc3ccccc3Sc3ccccc32)CC1", "max response": "10.4%"}, {"smiles": "CCC(Cc1c(I)cc(I)c(N)c1I)C(=O)O", "note": "(stereo not drawn)", "max response": "19.5%"}, {"smiles": "COc1cc(C(=O)NCc2ccc(OCCN(C)C)cc2)cc(OC)c1OC", "max response": "-6.84%"}, {"smiles": "Cc1ncc(CO)c(C=O)c1O", "max response": "-8.99%"}, {"smiles": "CCOC(=O)c1ccc(N)cc1", "max response": "-2.21%"}, {"smiles": "CC(C)(C)NC[C@H](O)COc1cccc2c1CCCC2=O", "max response": "-9.82% and 1.67%"}, {"smiles": "CCCCC(CC)CN1CN(CC(CC)CCCC)CC(C)(N)C1", "note": "(stereo not drawn)", "max response": "28.9%"}, {"smiles": "Cc1cc(-c2ccccc2)nnc1NCCN1CCOCC1", "max response": "-6.4%"}, {"smiles": "CCCCNc1ccc(C(=O)OCCOCCOCCOCCOCCOCCOCCOCCOCCOC)cc1", "max response": "-3.1%"}, {"smiles": "CN(C)CCOC(=O)C(c1ccccc1)C1(O)CCCC1", "note": "(stereo not drawn)", "max response": "13.8%"}, {"smiles": "CCCCCN=C(N)N/N=C/c1c[nH]c2ccc(OC)cc12", "max response": "15.4% and 9.7%"}, {"smiles": "CCc1cc(Cl)c(OC)c(C(=O)NC[C@@H]2CCCN2CC)c1O", "max response": "-16.4%"}, {"smiles": "O=C(O)P(=O)(O)O", "max response": "17.9%"}, {"smiles": "CC[C@H](c1ccc(O)cc1)[C@@H](CC)c1ccc(O)cc1", "max response": "-23%"}, {"smiles": "CCCc1ncc(C[n+]2ccccc2C)c(N)n1", "max response": "1.76%"}, {"smiles": "COc1cc(N)c(Cl)cc1C(=O)NC1CCN(Cc2ccccc2)CC1", "max response": "-2.73% and -2.52%"}, {"smiles": "Nc1ccc(S(=O)(=O)Nc2cnc3ccccc3n2)cc1", "max response": "-5.93%"}, {"smiles": "CN1CCC(OC(c2ccccc2)c2ccccc2)CC1", "max response": "-24.7%"}, {"smiles": "CCc1oc2ccccc2c1C(=O)c1cc(Br)c(O)c(Br)c1", "max response": "-13%"}, {"smiles": "CC(C(=O)O)c1cccc(Oc2ccccc2)c1", "note": "(stereo not drawn)", "max response": "14.6%"}, {"smiles": "CCN(CC)CCOc1ccc2c(c1)C(=O)c1cc(OCCN(CC)CC)ccc1-2", "max response": "-3.23%"}, {"smiles": "Cc1c(-c2ccccc2)oc2c(C(=O)OCCN3CCCCC3)cccc2c1=O", "max response": "5.61%"}, {"smiles": "N=C(N)N1CCc2ccccc2C1", "max response": "-5.56%"}, {"smiles": "CC(=O)NO", "max response": "22.2%"}, {"smiles": "CCOC(=O)Nc1ccc2c(c1)N(C(=O)CCN1CCOCC1)c1ccccc1S2", "max response": "-0.906%"}, {"smiles": "COc1ccc(CN(CCN(C)C)c2ncccn2)cc1", "max response": "6.82%"}]}, {"test": "qHTS Assay for Lipid Storage Modulators (AID 1519)", "settings": "Drosophila S3 cells, BODIPY lipid droplet/cell ratio, laser cytometry; measured here: lipid channel max response; cells loaded with oleic acid", "method_in_brief": "as §1", "values": [{"smiles": "CC(C)NCC(O)c1ccc2ccccc2c1", "note": "(stereo not drawn)", "max response": "21.3%"}, {"smiles": "CCN(CC)CCNc1ccc(CO)c2sc3ccccc3c(=O)c12", "max response": "-16.8% and -5.8%"}, {"smiles": "C[N+]12CCC(CC1)C(OC(=O)C(O)(c1ccccc1)c1ccccc1)C2", "note": "(stereo not drawn)", "max response": "15.6%"}, {"smiles": "CCN(CC)CCOC(=O)C(Cc1cccc2ccccc12)CC1CCCO1", "note": "(stereo not drawn)", "max response": "24.7%"}, {"smiles": "C[N+]1(C)CCC(=C(c2ccccc2)c2ccccc2)CC1", "max response": "0.67%"}, {"smiles": "OCCOCCN1CCN(C2=Nc3ccccc3Sc3ccccc32)CC1", "max response": "19.3%"}, {"smiles": "CCC(Cc1c(I)cc(I)c(N)c1I)C(=O)O", "note": "(stereo not drawn)", "max response": "27.1%"}, {"smiles": "COc1cc(C(=O)NCc2ccc(OCCN(C)C)cc2)cc(OC)c1OC", "max response": "-7.91%"}, {"smiles": "Cc1ncc(CO)c(C=O)c1O", "max response": "-15.3%"}, {"smiles": "CCOC(=O)c1ccc(N)cc1", "max response": "-0.169%"}, {"smiles": "CC(C)(C)NC[C@H](O)COc1cccc2c1CCCC2=O", "max response": "-10.4% and -0.857%"}, {"smiles": "CCCCC(CC)CN1CN(CC(CC)CCCC)CC(C)(N)C1", "note": "(stereo not drawn)", "max response": "41.5%"}, {"smiles": "Cc1cc(-c2ccccc2)nnc1NCCN1CCOCC1", "max response": "-4.28%"}, {"smiles": "CCCCNc1ccc(C(=O)OCCOCCOCCOCCOCCOCCOCCOCCOCCOC)cc1", "max response": "-4.96%"}, {"smiles": "CN(C)CCOC(=O)C(c1ccccc1)C1(O)CCCC1", "note": "(stereo not drawn)", "max response": "27.5%"}, {"smiles": "CCCCCN=C(N)N/N=C/c1c[nH]c2ccc(OC)cc12", "max response": "28.4% and 15.4%"}, {"smiles": "CCc1cc(Cl)c(OC)c(C(=O)NC[C@@H]2CCCN2CC)c1O", "max response": "-19.5%"}, {"smiles": "O=C(O)P(=O)(O)O", "max response": "24.7%"}, {"smiles": "CC[C@H](c1ccc(O)cc1)[C@@H](CC)c1ccc(O)cc1", "max response": "-23.9%"}, {"smiles": "CCCc1ncc(C[n+]2ccccc2C)c(N)n1", "max response": "0%"}, {"smiles": "COc1cc(N)c(Cl)cc1C(=O)NC1CCN(Cc2ccccc2)CC1", "max response": "-0.303% and 10.6%"}, {"smiles": "Nc1ccc(S(=O)(=O)Nc2cnc3ccccc3n2)cc1", "max response": "-10.6%"}, {"smiles": "CN1CCC(OC(c2ccccc2)c2ccccc2)CC1", "max response": "-25.4%"}, {"smiles": "CCc1oc2ccccc2c1C(=O)c1cc(Br)c(O)c(Br)c1", "max response": "-17.1%"}, {"smiles": "CC(C(=O)O)c1cccc(Oc2ccccc2)c1", "note": "(stereo not drawn)", "max response": "29.6%"}, {"smiles": "CCN(CC)CCOc1ccc2c(c1)C(=O)c1cc(OCCN(CC)CC)ccc1-2", "max response": "9.04%"}, {"smiles": "Cc1c(-c2ccccc2)oc2c(C(=O)OCCN3CCCCC3)cccc2c1=O", "max response": "7.37%"}, {"smiles": "N=C(N)N1CCc2ccccc2C1", "max response": "-6.4%"}, {"smiles": "CC(=O)NO", "max response": "28.9%"}, {"smiles": "CCOC(=O)Nc1ccc2c(c1)N(C(=O)CCN1CCOCC1)c1ccccc1S2", "max response": "-3.86%"}, {"smiles": "COc1ccc(CN(CCN(C)C)c2ncccn2)cc1", "max response": "17.3%"}]}]}
